This is an account of results in PubChem BioAssay AID651703 (Broad Institute, 2012).

In all, about 1,200 compounds went through this assay and about 970 (81%) were called active. The set was probably picked from earlier hits. Not all results are given here. Entries with a potency or affinity are not part of this list. Unmarked numbers belong to inactive results. How the calls were made is not given here.

This experiment has as its target Transforming acidic coiled-coil-containing protein 3 (Homo sapiens) (UniProt Q9Y6A5). The experiment can be described thus: ARNT/TACC3 interaction disruptors, potency, confirmation, biochemical, AlphaScreen, cherry-picked samples (AID 651703).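 Further: TACC3 partner is the GST-tagged E629A mutant dimer; hits lower the signal meaning they disrupt ARNT binding to TACC3.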 The note with it: AlphaScreen His-ARNT PAS-B / GST-TACC3 binding, luminescence; series mostly up to 68 µM; activity change, negative = inhibition: at the top concentration. In general terms: Bead proximity is the source of the signal in Alpha formats.
For `O=C(C[C@H]1CC[C@@H](NC(=O)c2ccccc2)[C@H](CO)O1)Nc1ccc(-c2ccccc2)cc1`, the “activity change, negative = inhibition” value was -7.06%.

Take `O=C(N[C@H]1CC[C@@H](CCn2cc(-c3ccccc3)nn2)O[C@@H]1CO)c1cnccn1`: the “activity change, negative = inhibition” value is -5.38%.

Consider `O=C(C[C@@H]1CC[C@@H](NC(=O)c2ccccc2)[C@H](CO)O1)Nc1ccc(-c2ccccc2)cc1`, for which the “activity change, negative = inhibition” value is -7.97%.

In the case of `CN1CCC(n2[nH]c(-c3ccccc3)c(Cc3ccccc3)c2=O)CC1`, the “activity change, negative = inhibition” value was -10.5%.

With `COc1ccc(-c2cnc3c(c2)C(=O)N([C@H](C)CO)C[C@@H](C)[C@H](CN(C)Cc2cccnc2)O3)cc1`, the “activity change, negative = inhibition” value is -5.95%.

As for `C[C@@H]1CN([C@@H](C)CO)C(=O)c2cc(NC(=O)CCN3CCOCC3)ccc2O[C@@H]1CN(C)Cc1ccncc1`, the “activity change, negative = inhibition” value is -3.85%.

For `C[C@H]1CN([C@@H](C)CO)C(=O)c2cc(C#Cc3ccccn3)cnc2O[C@@H]1CN(C)Cc1ccccc1`, the “activity change, negative = inhibition” value was -12.5%.

Turning to `CC(C)NC(=O)Nc1ccc2c(c1)CC(=O)N([C@H](C)CO)C[C@H](C)[C@H](CN(C)S(=O)(=O)c1cccs1)O2`, the “activity change, negative = inhibition” value is -14.9%.

As for `CC(C)NC(=O)N(C)C[C@H]1Oc2ccc(N(C)C)cc2CC(=O)N([C@@H](C)CO)C[C@@H]1C`, the “activity change, negative = inhibition” value is 0.668%.

As to `C[C@H](CO)N1C[C@H](C)[C@H](CN(C)C(=O)NC2CCCCC2)Oc2ccc(NS(=O)(=O)c3cccs3)cc2CC1=O`, the “activity change, negative = inhibition” value was -6.44%.

As for `COc1ccc(CN(C)C[C@@H]2Oc3ccc(NC(=O)Cn4cnnn4)cc3C(=O)N([C@@H](C)CO)C[C@H]2C)cc1`, the “activity change, negative = inhibition” value was -9.62%.

As to `Cc1cc(C)n2nc(-c3cccc(Br)c3)cc2n1`, the “activity change, negative = inhibition” value is 0.525%.

Consider `N/C(=N\NS(=O)(=O)c1ccccc1Cl)c1ccccn1`, for which the “activity change, negative = inhibition” value is -23%.

In the case of `S=c1[nH]nc(-c2cc3c(s2)-c2ccccc2CC3)o1`, the “activity change, negative = inhibition” value is -31.4%.

For `COc1cc2c(cc1OC)-c1cc(Nc3cccc(C)c3)nc(=O)n1CC2`, the “activity change, negative = inhibition” value was 5.52%.

Take `NS(=O)(=O)c1ccc(CCNC(=O)COC(=O)c2ccc([N+](=O)[O-])o2)cc1`: the “activity change, negative = inhibition” value is -30.5%.

Take `O=C(COC(=O)c1ccc([N+](=O)[O-])o1)NCc1ccccc1`: the “activity change, negative = inhibition” value was -21.1%.

In the case of `O=C(NCCc1ccccc1)c1ccc(=O)[nH]c1`, the “activity change, negative = inhibition” value was -5.64%.

As for `NC(=O)CC(NC(=O)c1ccccc1)c1ccc(NCc2ccccn2)c([N+](=O)[O-])c1` (stereo not drawn), the “activity change, negative = inhibition” value was -13.6%.

Turning to `COc1cc(/C=N/NC(=O)CSc2n[nH]c(=O)[nH]c2=O)cc(OC)c1O`, the “activity change, negative = inhibition” value is -11%.

For the compound `O=C(c1cc(-c2ccccc2)on1)N1CCC(CO)CC1`, the “activity change, negative = inhibition” value was -1.3%.

For `O=C(c1cc(-c2ccccc2)on1)N1CCC(N2CCOCC2)CC1`, the “activity change, negative = inhibition” value was -4.7%.

As to `Cc1[nH]c(=O)[nH]c(=O)c1/C=N/NC(=O)[C@H](C)NC(=O)OC(C)(C)C`, the “activity change, negative = inhibition” value was -1.1%.

For `COc1ccc(-c2nnc(SCC(=O)NC3CC3)o2)cc1`, the “activity change, negative = inhibition” value is -3.22%.

Consider `COC(=O)C[C@@H]1CC[C@@H](NS(=O)(=O)c2ccc(OC)cc2)[C@H](CO)O1`, for which the “activity change, negative = inhibition” value is -0.059%.

For `Cc1[nH]cnc1CN1CCc2c(c3ccccc3n2C)C1=O`, the “activity change, negative = inhibition” value is -21.6%.

For `COc1ccc(C(=O)Nc2nc3ccccc3[nH]2)cc1S(=O)(=O)N1CCOCC1`, the “activity change, negative = inhibition” value is -27.7%.

With `O=C(NCCN1CCOCC1)c1cc(-c2ccccc2)on1`, the “activity change, negative = inhibition” value is -3.9%.

For the compound `O=C(NCCCN1CCOCC1)c1cc(-c2ccccc2)on1`, the “activity change, negative = inhibition” value is 6.12%.

For `CCOc1cc2nc(-c3ccc(OC)c(OC)c3)nc(NCCCN3CCOCC3)c2cc1OC`, the “activity change, negative = inhibition” value was -5.91% [at 35 µM].

With `C#CCOCCOCCOCCNc1nc(N2CCN(C(=O)[C@H](CCC(=O)O)n3cc([C@@H](N)CCCCN)nn3)CC2)nc(N2CCN(C(=O)[C@H](CCCCN)n3cc([C@@H](N)CC(N)=O)nn3)CC2)n1`, the “activity change, negative = inhibition” value is -14.6%.

For the compound `C#CCOCCOCCOCCNc1nc(N2CCN(C(=O)C([C@@H](C)O)n3cc([C@@H](N)CCCCN)nn3)CC2)nc(N2CCN(C(=O)C([C@@H](C)O)n3cc([C@@H](N)CCCCN)nn3)CC2)n1` (stereo partly drawn), the “activity change, negative = inhibition” value was -11%.

As for `C#CCOCCOCCOCCNc1nc(N2CCN(C(=O)Cn3cc(CCCCN)nn3)CC2)nc(N2CCN(C(=O)[C@H](CCCCN)n3cc(CCCC)nn3)CC2)n1`, the “activity change, negative = inhibition” value was -8.06%.

`C#CCOCCOCCOCCNc1nc(N2CCN(C(=O)[C@H](CCCCN)n3cc([C@@H](N)CC(N)=O)nn3)CC2)nc(N2CCN(C(=O)[C@H](CCCCN)n3cc([C@@H](N)CC(N)=O)nn3)CC2)n1`: the “activity change, negative = inhibition” value is -22%.

In the case of `CCOc1cc(C(=O)NC2CC(C)(C)NC(C)(C)C2)cc(OCC)c1OCC`, the “activity change, negative = inhibition” value is -3.7%.

For the compound `c1ccc(CN2CCN(CCCNc3ccc4nnc(-c5ccccc5)n4n3)CC2)cc1`, the “activity change, negative = inhibition” value was -28.4%.

Take `Oc1cccc(CN2CCOCC2)c1O`: the “activity change, negative = inhibition” value was -3.34%.

As to `COc1ccc(C(=O)NNC(=O)Cc2coc3cc(OC)ccc23)cc1`, the “activity change, negative = inhibition” value was -12.1%.

Turning to `CCN(/N=C/c1ccccc1)c1cc(=O)n(C)c(=O)[nH]1`, the “activity change, negative = inhibition” value is -29.9%.

In the case of `O=C(Nc1ccccc1)N1CCCCN2[C@H](C1)[C@H](c1ccc(C#CC3CC3)cc1)[C@@H]2CO`, the “activity change, negative = inhibition” value was -25.8%.

On to `CC(C)(C)c1cc(C(=O)NCCCn2ccnc2)cc(C(C)(C)C)c1`, for which the “activity change, negative = inhibition” value was -17.3%.

For `O=C(NCCCn1ccnc1)c1cc(-c2ccccc2)on1`, the “activity change, negative = inhibition” value was -3.75%.

Regarding `COc1ccc(-c2cnc3c(c2)C(=O)N([C@H](C)CO)C[C@H](C)[C@H](CN(C)Cc2cccnc2)O3)cc1`, the “activity change, negative = inhibition” value was -2.08%.

`O=C(O)C1C2C=CC(C2)C1C(=O)NCCCn1ccnc1` (stereo not drawn): the “activity change, negative = inhibition” value is -5.06%.

On to `CN(c1ccc(C(=O)N2CCc3ccccc3C2)cc1)S(C)(=O)=O`, for which the “activity change, negative = inhibition” value is -30.6%.

For the compound `O=C(C1CC1)N1CCc2cc(Br)cc(S(=O)(=O)NCc3ccccn3)c21`, the “activity change, negative = inhibition” value was -4.26%.

Consider `CO[C@H]1CN(C)C(=O)c2cc(NS(=O)(=O)CC(F)(F)F)ccc2OC[C@H](C)N(Cc2cccnc2)C[C@@H]1C`, for which the “activity change, negative = inhibition” value is -3.73%.

On to `O=C(Nc1ccc(Br)cn1)c1cccc(C(=O)Nc2ccc(Br)cn2)c1`, for which the “activity change, negative = inhibition” value was -24.4%.

As for `O=C(NC1Cc2ccccc2C1)c1cc(-c2ccccc2)on1`, the “activity change, negative = inhibition” value was -0.19%.

Turning to `c1c[nH]c(CN2CCN(Cc3ncc[nH]3)CC2)n1`, the “activity change, negative = inhibition” value was -24%.

With `CC1(C)CC(=O)C=C(Nc2ccccc2N)C1`, the “activity change, negative = inhibition” value was 13.5%.

Take `O=c1[nH]cnc2c1C(c1ccccc1[N+](=O)[O-])c1c(nc[nH]c1=O)O2`: the “activity change, negative = inhibition” value is -10.3%.

Consider `O=C(NCCCCO)c1cc(-c2ccccc2)on1`, for which the “activity change, negative = inhibition” value was -1.85%.

Consider `O=C1CN(C(=O)COC(=O)c2ccc([N+](=O)[O-])o2)c2ccccc2N1`, for which the “activity change, negative = inhibition” value was -18.7%.

Turning to `O=C(O)c1c[nH]c2c([N+](=O)[O-])cccc2c1=O`, the “activity change, negative = inhibition” value was -5.07%.

For `O=C(N/N=C/c1c(Cl)nc2ccccn2c1=O)c1cccnc1`, the “activity change, negative = inhibition” value is -20.1%.

Take `C[C@H](CO)N1C[C@H](C)[C@@H](CN(C)C(=O)Nc2ccc(C(F)(F)F)cc2)Oc2ncc(C3=CCCC3)cc2C1=O`: the “activity change, negative = inhibition” value is -28.6%.

`O=C(Nc1cnc2ccccc2c1)c1cc(-c2ccccc2)on1`: the “activity change, negative = inhibition” value is -3.86%.

For `CCOC(=O)N1CCN(C(=O)CSc2ccc3nnc(-c4ccccn4)n3n2)CC1`, the “activity change, negative = inhibition” value is -23.3%.

As for `O=C(Nc1cccc(F)c1)c1cccnc1NCCc1ccccc1`, the “activity change, negative = inhibition” value is -12.3%.

`Cc1ccc(C2=CSC3=NS(=O)(=O)CCN23)cc1`: the “activity change, negative = inhibition” value is -17.9%.

Regarding `O=C(Nc1ccc2nc(-c3ccccn3)[nH]c2c1)C1CCCCC1`, the “activity change, negative = inhibition” value was -26.6%.

`O=C(NN=C1CCCC1)c1ccc(O)cc1O`: the “activity change, negative = inhibition” value is -19%.
